Assay [1] has as its system TRPC4 beta (transient receptor potential cation channel C4), mouse. Kind of assay: TRPC4 cation channel opening, retest – cell-based, Fluo4 calcium, HEK293 TRPC4beta/mu-opioid, duplicates, 10 µM, confirmation (AID 2426;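 active = fluorescence ratio normalized to control raised more than 50% in primary screen plus both repeat runs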). The settings on record: Fluo4 calcium fluorescence, at 10 µM; hits give high values.
The test system of assay [2] is transient receptor potential cation channel C4 beta (TRPC4), mouse. Kind of assay: TRPC4 cation channel opening, second retest – cell-based, second round, Fluo4, HEK293 TRPC4beta/mu-opioid, 1 µM, confirmation (AID 2461;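 active = primary screen active and over 50% activation in each of two duplicate runs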). The settings on record: Fluo4 calcium fluorescence, at 1 µM; hits give high values.
Assay [3] has as its system TRPC4 (transient receptor potential cation channel C4 beta), mouse. Kind of assay: potentiation of DAMGO EC20 TRPC4 response – cell-based, second round, Fluo-4, HEK293 TRPC4beta/mu-opioid, 1 µM, confirmation (AID 2554;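 active = primary screen hit whose fluorescence ratio, in both repeats, exceeds the weak agonist control mean by 3 SD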). The settings on record: DAMGO EC20, Fluo-4 calcium flux, at 1 µM; hits give high values. For orientation: Calcium assays in cells follow changes in intracellular calcium, usually with a dye or a luminescent sensor.

The test system of assay [4] is TRPC4 beta (transient receptor potential cation channel C4), mouse. Kind of assay: potentiation of DAMGO EC20 TRPC4 response – cell-based, Fluo-4, HEK293 TRPC4beta/mu-opioid, confirmation (AID 2555;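 active = primary screen hit whose calcium fluorescence ratio, in both repeats, exceeds the weak agonist control mean by 3 SD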). The settings on record: DAMGO EC20, Fluo-4 calcium flux, at 10 µM; hits give high values.
Assay [5] has as its target Short transient receptor potential channel 4 (Mus musculus) (UniProt Q9QUQ5). The experiment in a line: blockers of DAMGO-evoked TRPC4 calcium flux – cell-based, Fluo4, HEK293 TRPC4beta/mu-opioid, confirmation (AID 2636;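 active = calcium signal cut by more than 3 SD below the full-agonist control yet still positive, in both repeats and the earlier primary screen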). The settings on record: at 10 µM; hits give high values.
The target is the same in assay [6]. Kind of assay: blockers of DAMGO-evoked TRPC4 calcium flux – cell-based, second round, Fluo4, HEK293 TRPC4beta/mu-opioid, 1 µM, confirmation (AID 2637;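 active = calcium signal ratio cut to more than 3 SD under the fully stimulated control mean yet still positive, in both repeats and the primary screen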;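 as to inhibition: percent of integrated ratio relative to wells lacking test compound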). The settings on record: at 1 µM; hits give high values.
Assay [7] has the same target. Kind of assay: calcium entry via TRPC4 opening agents – cell-based, HEK293 TRPC4/mu-opioid, Fluo-4 calcium, dose response (AID 434937;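 active = primary screen activator hit with a dose response curve and TRPC4 channel activation at any tested dose; inactive = no activation, no dose response, or not a primary hit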).
The target is the same in assay [8]. Kind of assay: potentiation of DAMGO-evoked TRPC4 calcium signal – cell-based, HEK293 TRPC4/mu-opioid, Fluo-4 calcium, EC20 DAMGO, dose response (AID 434941;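 active = earlier screen potentiator hit that boosts the TRPC4 ion channel at some dose, with a dose response; inactive = no potentiation, no dose response, or not a prior hit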;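 also: calcium entry triggered by an EC20 dose of DAMGO at the co-expressed mu-opioid receptor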).
Assay [9] concerns the target Short transient receptor potential channel 6 (Mus musculus) (UniProt Q61143). Kind of assay: TRPC6 blockade by TRPC4 inhibitor hits – cell-based, HEK293, membrane potential dye, duplicate, selectivity assay for TRPC4 inhibitor project, confirmation (AID 434948;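 active = active in primary screen and both duplicates, each dropping signal beyond three positive-control SD with fluorescence still positive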). The settings on record: HEK293 TRPC6, membrane potential dye fluorescence, at 10 µM, stimulated with maximal-effect acetylcholine; hits give high values.

Assay [10] shares this target. The experiment in a line: TRPC6 opening by TRPC4 activator hits – cell-based, HEK293, membrane potential dye, duplicate, selectivity assay for TRPC4 activator project, confirmation (AID 434950). The settings on record: HEK293 TRPC6, membrane potential fluorescence, at 10 µM; activation: hits give high values; outcome: activation.
The target is the same in assay [11]. The experiment in a line: positive modulators of mouse TRPC6 channel – HEK293 cells, membrane potential dye, duplicate, selectivity assay for TRPC4 potentiator project, confirmation (AID 434952;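 active = compound raising the membrane signal above positive-control mean plus 3 SD in both repeats, and a primary screen hit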). The settings on record: HEK293 TRPC6, membrane potential dye fluorescence, at 10 µM, maximal acetylcholine added after compound; hits give high values.
In assay [12] the target is Short transient receptor potential channel 4 (Mus musculus) (UniProt Q9QUQ5). Kind of assay: calcium flux activators in TRPC4/5HT1a cells, counter-screen for TRPC4 activator project, cell-based, second counter screen, HEK293 TRPC4/5HT1a, Fluo-4 (AID 434977;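 active = calcium signal rise above buffer-control mean plus 5 SD in both duplicates, and also a hit in the primary screen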). The settings on record: Fluo-4 calcium flux, at 10 µM; hits give high values.
Sequence of Short transient receptor potential channel 4 (Mus musculus) (Q9QUQ5 whole entry, looked up): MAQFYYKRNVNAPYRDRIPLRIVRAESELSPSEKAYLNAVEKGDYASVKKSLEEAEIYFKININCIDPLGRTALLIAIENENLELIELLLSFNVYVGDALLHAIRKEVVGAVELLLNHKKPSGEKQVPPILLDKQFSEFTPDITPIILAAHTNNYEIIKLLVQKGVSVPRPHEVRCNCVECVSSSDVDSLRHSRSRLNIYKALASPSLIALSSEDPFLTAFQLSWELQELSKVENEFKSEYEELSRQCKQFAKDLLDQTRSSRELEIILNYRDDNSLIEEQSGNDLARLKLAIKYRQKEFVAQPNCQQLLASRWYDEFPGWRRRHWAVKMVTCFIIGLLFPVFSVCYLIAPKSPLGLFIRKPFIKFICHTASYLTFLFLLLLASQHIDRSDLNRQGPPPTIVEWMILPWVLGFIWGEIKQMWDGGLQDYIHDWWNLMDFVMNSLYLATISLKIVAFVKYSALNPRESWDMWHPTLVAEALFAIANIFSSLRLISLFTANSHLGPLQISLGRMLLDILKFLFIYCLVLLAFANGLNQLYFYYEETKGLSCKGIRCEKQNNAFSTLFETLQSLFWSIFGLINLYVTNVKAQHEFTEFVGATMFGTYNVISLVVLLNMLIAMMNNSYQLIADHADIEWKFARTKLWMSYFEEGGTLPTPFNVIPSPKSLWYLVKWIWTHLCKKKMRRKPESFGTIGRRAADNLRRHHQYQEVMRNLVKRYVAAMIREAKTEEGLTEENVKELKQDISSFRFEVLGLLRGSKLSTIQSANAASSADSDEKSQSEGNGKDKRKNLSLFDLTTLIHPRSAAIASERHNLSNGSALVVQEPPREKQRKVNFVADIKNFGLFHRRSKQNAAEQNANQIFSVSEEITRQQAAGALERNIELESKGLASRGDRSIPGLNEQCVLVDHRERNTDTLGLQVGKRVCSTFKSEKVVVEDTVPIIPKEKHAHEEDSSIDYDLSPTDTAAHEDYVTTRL
Assay [13] is described as follows: serotonin-gated TRPC4 signal block – cell-based, second counter screen, HEK293 TRPC4/5HT1a, Fluo-4, counter-screen for TRPC4 inhibitor project, confirmation (AID 434978;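 active = primary screen active whose calcium signal fell more than 3 SD beyond the full-serotonin control mean in both duplicate plates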;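 as to outcome: serotonin given first at submaximal then at maximal dose after compound preincubation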). The settings on record: Fluo-4 calcium flux, at 10 µM, serotonin added to trigger calcium flux; hits give high values. Background: The purpose of a counterscreen is to sort out artefacts and off-target activity.

Assay [14] deals with TRPC4 (mouse), co-expressed with 5HT1a in HEK293. The experiment in a line: enhancement of serotonin-evoked TRPC4 response – cell-based, second counter screen, HEK293 TRPC4/5HT1a, Fluo-4, counter-screen for TRPC4 potentiator project, confirmation (AID 434979;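 active = signal rise over 3 SD above mean of control wells given weak agonist, in both repeats and first screen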). Particulars: Fluo-4 calcium flux, at 10 µM, serotonin added at its EC20 dose; hits give high values.
Assay [15] can be described thus: nonspecific calcium rise without TRPC4 – cell-based, HEK293 mu-opioid receptor line, counter-screen for TRPC4 activator project, confirmation (AID 449723;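 active = hit in primary screen, with calcium signal over 5 SD above buffer well mean in both duplicates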;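 also: counter screen cells carry the mu-opioid receptor alone and lack TRPC4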). The settings on record: HEK293 mu-opioid cells, Fluo-4 calcium fluorescence, at 10 µM; hits give high values.
Assay [16] in a line: nonspecific potentiation of DAMGO calcium response – cell-based, HEK293 mu-opioid receptor line, counter-screen for TRPC4 allosteric potentiator project, confirmation (AID 449724;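 active = calcium signal rise more than 3 SD above the low-dose agonist control mean, in both duplicate plates and the primary screen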;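 also: HEK293 cells carrying mu-opioid receptor only with no TRPC4 channel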). The settings on record: HEK293 mu-opioid receptor cells, Fluo-4 calcium flux, at 10 µM, compound added before EC20 DAMGO stimulus; hits give high values.

For some assays here: Measured potencies and affinities stand elsewhere. Activity calls are given as the source filed them.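 The calls were made as follows, unless noted: active = membrane potential signal rise above negative control mean plus 3 SD in both duplicates, also active in the earlier TRPC4 screen; inactive = the rest.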

One may read the inhibition as the drop in the measured response relative to a control, in per cent.

Sequence of Short transient receptor potential channel 6 (Mus musculus) (Q61143 whole entry, looked up): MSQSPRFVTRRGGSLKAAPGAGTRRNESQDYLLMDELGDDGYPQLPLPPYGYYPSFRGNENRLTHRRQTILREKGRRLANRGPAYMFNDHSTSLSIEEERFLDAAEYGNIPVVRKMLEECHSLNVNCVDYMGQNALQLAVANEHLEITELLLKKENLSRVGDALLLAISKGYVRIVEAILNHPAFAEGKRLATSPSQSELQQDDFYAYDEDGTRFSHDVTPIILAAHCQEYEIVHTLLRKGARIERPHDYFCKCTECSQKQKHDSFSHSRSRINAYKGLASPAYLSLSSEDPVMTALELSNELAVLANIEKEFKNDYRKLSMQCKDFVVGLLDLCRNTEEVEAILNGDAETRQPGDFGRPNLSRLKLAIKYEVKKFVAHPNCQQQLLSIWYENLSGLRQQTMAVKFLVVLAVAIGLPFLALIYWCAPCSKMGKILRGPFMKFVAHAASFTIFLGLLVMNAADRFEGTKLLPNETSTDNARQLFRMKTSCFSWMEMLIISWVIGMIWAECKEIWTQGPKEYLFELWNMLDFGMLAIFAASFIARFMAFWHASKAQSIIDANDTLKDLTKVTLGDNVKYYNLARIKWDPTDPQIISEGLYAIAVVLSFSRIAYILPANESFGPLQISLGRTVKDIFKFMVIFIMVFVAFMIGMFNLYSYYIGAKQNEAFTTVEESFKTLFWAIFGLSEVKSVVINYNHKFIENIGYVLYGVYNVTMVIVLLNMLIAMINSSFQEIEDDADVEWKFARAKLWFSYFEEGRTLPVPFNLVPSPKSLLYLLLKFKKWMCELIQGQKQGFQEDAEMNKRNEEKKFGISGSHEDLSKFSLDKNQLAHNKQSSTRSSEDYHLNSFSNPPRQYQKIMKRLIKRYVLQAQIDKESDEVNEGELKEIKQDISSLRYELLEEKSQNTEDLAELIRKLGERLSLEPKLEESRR

As for `O=C(Nc1ccnn1C1CCN(CCCC2CCCC2)CC1)c1ccccc1Cl`, the result in [1], in assay [2], in assay [3], in assay [4], in [6] and in assay [7] was inactive. Besides, the result in [8], in assay [9], in assay [10], in assay [11], in assay [12] and in assay [13] was inactive. Besides, the result in assay [14], in assay [15] and in assay [16] was inactive. Moreover, the inhibition in assay [5] was 97% (active).
Consider `C=C(c1ccc(O)cc1)c1ccc(O)cc1`, for which the outcome in assay [1], in assay [2], in assay [3], in [4], in assay [7] and in assay [8] was inactive. Besides, the outcome in [9], in assay [10], in assay [11], in [12], in assay [14] and in [15] was inactive. Moreover, in assay [16], the outcome was inactive. Also, the inhibition in assay [5] is 89% (active); in [6], 47% (active); in [13], 29.6% (active).
For `Cc1cccc2cc(CN(Cc3nnnn3Cc3ccccc3)C3CCCC3)c(=O)[nH]c12`, the result in [1], in assay [2], in [3], in assay [4], in [7] and in assay [8] was inactive. Besides, the compound was called inactive in [9], in [10], in assay [11], in assay [12], in [13] and in [14]. The result in assay [15] and in assay [16] was inactive. Also, the inhibition in assay [5] was 91% (active); in [6] it was 63% (active).
As for `CCOC(=O)C1=C(C)NC(=O)CC1c1cc2c(cc1[N+](=O)[O-])OCO2` (centres undefined), the outcome in assay [1], in assay [2], in assay [3], in assay [4], in [7] and in assay [8] was inactive. The compound was classed as inactive in assay [9], in assay [10], in assay [11], in assay [12], in [14] and in assay [15]. Moreover, in assay [16], the result was inactive. In addition, the inhibition in assay [5] was 71% (active); in assay [6], 40% (active); in [13], 20.2% (active).
Turning to `O=C(CN1CCN(Cc2ccccc2Cl)CC1)N=Nc1c(O)[nH]c2ccccc12`, the result in assay [1], in [2], in [3], in [4], in [7] and in assay [8] was inactive. The result in assay [9], in assay [10], in assay [11], in assay [12], in assay [13] and in assay [14] was inactive. Further, the outcome in assay [15] and in [16] was inactive. Moreover, the inhibition in [5] is 90% (active); in [6], 50% (active).
Turning to `Cc1onc(-c2c(F)cccc2Cl)c1C(=O)N(C)CC(=O)Nc1cccc(F)c1`, the result in assay [1], in assay [2], in assay [3], in assay [4], in assay [6] and in [7] was inactive. Besides, the result in assay [8], in assay [9], in assay [10], in [11], in assay [12] and in assay [13] was inactive. For the same compound, the result in [14], in [15] and in [16] was inactive. Besides, the inhibition in [5] was 84% (active).
For the compound `CCOc1ccc2ccccc2c1CNCCc1ccc(S(N)(=O)=O)cc1`, the outcome in assay [1], in assay [2], in [3], in [4], in assay [6] and in assay [7] was inactive. For the same compound, the result in [8], in assay [9], in assay [10], in [11], in assay [12] and in assay [14] was inactive. Moreover, the outcome in assay [15] and in assay [16] was inactive. For the same compound, the inhibition in assay [5] was 92% (active); in [13] it was 35.5% (active).
Take `CCCn1c(NC(=O)c2cccc(S(=O)(=O)N3CCCC3)c2)nc2ccccc21`: the result in assay [1], in assay [2], in [6], in [7], in [8] and in assay [9] was inactive. Also, the call in assay [10], in assay [11], in [12], in [13], in assay [15] and in assay [16] was inactive. The potentiation in assay [3] is 11% (active); in assay [4] it was 64% (active); in assay [14], 24.4% (active). Further, the inhibition in [5] is 87% (active).
With `CC1CCN(CCCOc2ccc(OCc3ccccc3)cc2)CC1`, the result in [1], in [2], in [3], in [4], in assay [6] and in assay [7] was inactive. In addition, the outcome in [8], in assay [9], in assay [10], in [11], in assay [12] and in [14] was inactive. The result in [15] and in assay [16] was inactive. In addition, the inhibition is 96% (active) in assay [5] and 22.7% (active) in assay [13].
Consider `Cc1ccc(Nc2cc(C)nc3c(C)cccc23)cc1`, for which the outcome in assay [1], in [2], in [3], in assay [4], in assay [5] and in assay [7] was inactive. Moreover, the result in assay [8], in assay [10], in assay [11], in assay [12], in assay [14] and in assay [15] was inactive. The outcome in assay [16] was inactive. The inhibition was 54% (active) in assay [6], 22% (active) in assay [9] and 35.3% (active) in assay [13].
On to `CC(=O)C1=C(O)C(=O)N(Cc2ccccc2)C1c1ccc([N+](=O)[O-])cc1` (centres undefined), for which the outcome in assay [1], in assay [2], in assay [3], in assay [4], in assay [7] and in assay [8] was inactive. Moreover, the compound was called inactive in [9], in assay [10], in assay [11], in [12], in assay [14] and in assay [15]. In assay [16], the result was inactive. The inhibition was 95% (active) in [5], 61% (active) in assay [6] and 34.5% (active) in assay [13].
As to `CCOC(=O)c1c(NC(=O)/C=C/C(=O)O)sc(C)c1-c1ccc(C(C)(C)C)cc1`, the outcome in assay [1], in [2], in assay [3], in assay [4], in [5] and in assay [6] was inactive. Moreover, the outcome in [7], in [8], in [9], in [10], in assay [11] and in assay [12] was inactive. For the same compound, the outcome in assay [14], in assay [15] and in [16] was inactive. In addition, the inhibition in assay [13] is -6.26% (active).
Regarding `c1ccc2c(N3CCCCC3)nc(N3CCOCC3)nc2c1`, the outcome in [1], in assay [2], in [3], in [4], in assay [6] and in [7] was inactive. In addition, the result in assay [8], in assay [9], in assay [10], in assay [11], in assay [12] and in assay [14] was inactive. Also, the result in assay [15] and in assay [16] was inactive. Further, the values for the inhibition in assay [5] and in assay [13] were 84% (active) and 30.8% (active), respectively.
Regarding `COC(=O)CSc1nnc(-c2sc3cc(OC)ccc3c2Cl)n1C`, the outcome in assay [1], in [2], in assay [3], in assay [4], in assay [7] and in assay [8] was inactive. The result in [9], in assay [10], in assay [11], in assay [12], in assay [13] and in assay [14] was inactive. Further, the result in assay [15] and in assay [16] was inactive. For the same compound, the inhibition is 95% (active) in assay [5] and 59% (active) in assay [6].

Values taken from PubChem BioAssay.
